Screen size: about 300,000 compounds; about 1,100 (0.37%) were called active. The sample as a whole holds a higher share of actives than the screen did. Values without a mark were called inactive.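 Rule for the calls: active = inhibition past about -25% in most replicates, and total fluorescence under double the plate's negative control median (limit read from the data); inconclusive = replicates evenly split on the limit, or fluorescence at least double controls; inactive = too little inhibition in most replicates.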

The results in this text go back to PubChem BioAssay AID1832 (Broad Institute, 2009).

The target in the experiment is Zinc finger protein mex-5 (Caenorhabditis elegans) (UniProt Q9XUB2). Description: MEX-5 zinc finger RNA-binding disruptors – biochemical, C. elegans, fluorescence polarization, MLPCN library, primary screen (AID 1832).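 Note: 0% = DMSO and -100% = 5 µM competing unlabeled TCR2 RNA.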 Conditions: MEX-5/FITC-TCR2 RNA binding, at 10 µM, hits give low values.
Chain of Zinc finger protein mex-5 (Caenorhabditis elegans) (Q9XUB2 whole entry, looked up): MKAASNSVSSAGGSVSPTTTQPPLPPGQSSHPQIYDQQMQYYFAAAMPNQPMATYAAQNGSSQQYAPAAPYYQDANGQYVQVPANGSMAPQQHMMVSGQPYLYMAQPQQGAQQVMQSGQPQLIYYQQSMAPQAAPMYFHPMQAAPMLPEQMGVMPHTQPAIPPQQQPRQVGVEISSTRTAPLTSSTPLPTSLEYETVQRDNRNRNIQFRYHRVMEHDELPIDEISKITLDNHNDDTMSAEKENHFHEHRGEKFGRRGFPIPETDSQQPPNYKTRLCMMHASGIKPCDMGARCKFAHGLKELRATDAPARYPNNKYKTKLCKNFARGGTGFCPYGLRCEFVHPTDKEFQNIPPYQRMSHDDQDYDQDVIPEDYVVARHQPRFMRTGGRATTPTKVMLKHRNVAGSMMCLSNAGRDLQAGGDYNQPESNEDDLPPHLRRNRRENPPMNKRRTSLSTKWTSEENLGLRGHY
In the case of `O=C(Cn1cncn1)N/N=C/c1c2ccccc2cc2ccccc12`, the activity score (negative = inhibition of binding) was -30% (active).
The same measure for `COc1ccc(C(=O)/C=C/c2cccnc2)c(OC)c1`: 0.878%; for `O=C(c1ccc(F)cc1)n1c(=S)nc2ccccn21`: 0.662%; for `O=C(Nc1ccc(C(=O)N2CCCCC2)cc1)c1cccc([N+](=O)[O-])c1`: 1.72%.
The value for `CC(C)CC(=O)c1c[nH]c(C(=O)NCc2ccccc2)c1` was -0.164%; that for `COc1cccc(NC(=O)CSc2nnc(-c3cccnc3)o2)c1` was -0.46%.
The value for `COCCCNCC(=O)Nc1sc(C)c(C)c1C(=O)OC` was 0.906%; that for `CC(OC(=O)c1ccc2noc(-c3ccccc3)c2c1)C(N)=O` (centres undefined) was -5.27%; that for `CSc1nnc(SCc2nc3sc(C(=O)O)c(C)c3c(=O)[nH]2)s1` was -39.1% (active).
On to `Cc1cccn2c(=O)c3cc(C(=O)NCC4CCCO4)c(=N)n(Cc4ccc(F)cc4)c3nc12` (centres undefined), for which the activity score (negative = inhibition of binding) is -0.627%.
The value for `CCCCN(C(=O)c1ccc(OC(F)(F)F)cc1)c1c(N)n(CCC)c(=O)[nH]c1=O` was 1.98%; that for `Cc1nonc1C1CCCN1Cc1nc(-c2ccc(F)cc2F)oc1C` (centres undefined) was -2.15%.
The value for `CSc1nc(C)nc(C2CC2)c1C#N` was 0.165%; that for `Cc1cccc(NC(=O)COC(=O)CCc2ccccc2)c1C` was 0.968%; that for `COc1ccc(CCn2c(=N)c(C(=O)NCC3CCCO3)cc3c(=O)n4cccc(C)c4nc32)cc1OC` (centres undefined) was 1.85%.
The same measure for `O=C(COC(=O)CCc1c[nH]c(=O)[nH]1)Nc1ccccc1Cl`: -36.5% (active).
As for `O=C(/C=C/c1ccc([N+](=O)[O-])o1)NNC(=O)c1ccc(F)cc1`, the activity score (negative = inhibition of binding) is -26.8% (active).
As to `CC1(C)CC(=O)C=C(Nc2ccccc2)C1`, the activity score (negative = inhibition of binding) is 1.36%.
Consider `O=c1ccc(-c2ccc(S(=O)(=O)Nc3ccccc3)o2)n[nH]1`, for which the activity score (negative = inhibition of binding) is 1.3%.
The value for `Cc1cc2oc3ccc(NCCC4CCCN4C)cc3c(=O)c2cc1C` (centres undefined) was -10.1%.
The value for `Cc1cc(NC(=O)CCC(=O)N(Cc2ccccc2)C(C(=O)NC2CCCC2)c2ccc(C)o2)no1` (centres undefined) was -2.13%; that for `CCSCc1nc(N)nc(NCCc2ccccc2)n1` was -1.2%.
The value for `CCCc1nnc(NC(=O)CCC(=O)N2CCN(S(=O)(=O)c3ccc(OC)cc3)CC2)s1` was 2.03%; that for `COc1ccc(CCn2c(NN=C3CCCC3)nc3c2c(=O)[nH]c(=O)n3C)cc1` was 1.31%.
As to `Cc1ccnc(NC(=O)c2ccc(Cl)c([N+](=O)[O-])c2)c1`, the activity score (negative = inhibition of binding) is -0.216%.
As to `Cc1ccccc1NC(=S)NC(=O)Cc1ccc(Cl)cc1`, the activity score (negative = inhibition of binding) is 0.984%.
Regarding `CC(C)C[C@H](NC(=O)N1CC(=O)Nc2ccccc21)C(=O)N[C@H](Cc1ccccc1)C(=O)O`, the activity score (negative = inhibition of binding) is 2.99%.
In the case of `O=C(NCc1ccc2c(c1)OCO2)C(=O)NCC1OCCN1S(=O)(=O)c1ccc(F)cc1` (centres undefined), the activity score (negative = inhibition of binding) was -0.888%.
Take `COc1ccc(C(=O)O/N=C(\N)c2ccccn2)cc1[N+](=O)[O-]`: the activity score (negative = inhibition of binding) was -0.00548%.
The same measure for `COCCn1c(N)c(N(Cc2ccccc2)C(=O)C2CCCCC2)c(=O)[nH]c1=O`: 1.74%; for `COc1ccccc1NC(=O)CCSc1nnc(-c2ccc(O)cc2)o1`: -2.37%; for `COc1ccc(-c2onc3ccc(C(C)=O)cc23)cc1`: -69.7% (active).
The same measure for `COC(=O)CSc1nnc(NC(=O)CCc2ccccc2)s1`: 0.825%; for `O=C(C1=C(O)C(=O)N(Cc2ccccc2)C1c1cccnc1)c1ccco1` (centres undefined): -1.21%.
The same measure for `COc1cc(/C=C2/C(=O)ON=C2C)ccc1OCc1ccccc1F`: -63.3% (active); for `COc1ccc(CC(=O)Nc2c(C(N)=O)oc3ccccc23)cc1`: 0.725%; for `COc1ccccc1Oc1nc(-c2cccnc2)nc2ccccc12`: 3.68%.
On to `NS(=O)(=O)c1ccc(-c2ccc(/C=C3\SC(=O)NC3=O)o2)cc1`, for which the activity score (negative = inhibition of binding) is -76.4% (active).
For the compound `Cc1nnc(SCc2ccc(C(=O)c3ccc(Cl)cc3)o2)n1-c1ccccc1`, the activity score (negative = inhibition of binding) is -1.84%.
